Source: PubChem BioAssay (Sanford-Burnham Center for Chemical Genomics)
CF NFkB inh – blocks PAF-induced NF-kB reporter in cystic fibrosis cells. actives 0.86% (n = 360,000). KKLEB NF-kB-GFP reporter, GFP fluorescence overnight. inhibition, % at 5 µM;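 active = at least 50% inhibition at 5 µM, scaled per plate between neutral and stimulator controls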;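 note: PAF is a Pseudomonas aeruginosa culture filtrate used as stimulus; plate controls were PAF-stimulated DMSO wells for no effect and unstimulated DMSO wells for full effect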
Peg3 promoter – inhibitors of Peg3 promoter | HeLa PEG-Prom luciferase reporter, luminescence, overnight | inhibition, % at 20 µM | actives 1.7% (n = 360,000) | AID 588405;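 active = inhibition of at least 50% at 20 µM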
TROY NFkB inh – blocks TROY-dependent signaling in reporter cells. actives 0.98% (n = 360,000). inhibition, % at 10 µM. Q293 LMP1-TROYcd NF-kB luciferase reporter, 4 h;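 active = compounds whose plate-normalised and pattern-corrected inhibition of the luciferase reporter signal at the single screening dose is 50% or more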
TWEAK Fn14 block – blocks TWEAK-Fn14 interaction in a reporter cell assay | AID 1159606 | inhibition, % at 10 µM | actives 2% (n = 360,000) | TWEAK-stimulated Fn14 reporter cells, luciferase luminescence, 8 h; in the data active = inhibition above about 50%
KKLEB cytotox – CF airway cell cytotoxicity counter-screen | KKLEB CF airway cells viability, ATPlite luminescence, overnight; active compounds read low; cells stimulated with P. aeruginosa culture filtrate | activity change (cytotoxicity), % at 5 µM | actives 0.36% (n = 360,000) | AID 602141;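 active = corrected activity change at or below -50% at 5 µM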
HIF-2a inh – blocks HIF-2a reporter activity; 786-0 RCC cells HIF-2a reporter, luciferase luminescence, overnight; inhibition, % at 18.8 µM; actives 0.72% (n = 360,000); AID 624352;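 active = inhibition of the luminescence signal of 40% or more relative to plate controls, in a single-dose primary screen at 18.75 µM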
* marks the source's active call; other numbers are inactive results; . = not tested or not shown; ! = not active in a repeat. Hits are enriched below; roughly 4% of the tested compounds scored in any of these assays.

SMILES	CF NFkB inh	Peg3 promoter	TROY NFkB inh	TWEAK Fn14 block	KKLEB cytotox	HIF-2a inh
COc1ccc(CNc2nc3ccccc3n2CCN2CCCCC2)cc1	4	4	9	-26	-13	19
Cc1cccc(-c2nc3cc(NC(=O)C4CCCO4)ccc3o2)c1 (configuration not stated)	-8	-79	47	68*	-10	-47
Cc1ccc(-c2nc(C)c(C(=O)O)s2)cc1	-28	-109	-17	63*	13	-125
O=C(COc1ccc(Cl)cc1)N(Cc1ccccc1)c1nc(-c2ccccc2)cs1	3	55*	-20	0	-2	13
Oc1ccc(CN2CCc3ccccc3C2)c2cccnc12	17	94*	-18	-11	-14	-13
COC(=O)C1=C(C)N(c2ccc(Cl)cc2)/C(=C/c2ccc(O)cc2)C1=O	9	35	16	57*	6	9
Cc1ccc(N(CC(=O)Nc2ccc(F)cc2)S(=O)(=O)N2CCCC2)cc1	0	17	-13	14	-1	22
CC(NC(=O)c1ccc([N+](=O)[O-])cc1Cl)C1CC2CCC1C2 (configuration not stated)	16	-31	-19	-7	3	-67
CC(C)C(=O)NC(c1ccc(Cl)cc1Cl)c1ccc2cccnc2c1O (configuration not stated)	-60	28	-31	103*	3	-116
CCOC(=O)N(C)C[C@@H]1OCc2cnnn2CCCC(=O)N([C@@H](C)CO)C[C@@H]1C	-8	-5	-1	-5	-2	8
Cc1cc(C)n(-c2ccc(C(=O)Nc3ccc(S(=O)(=O)NCc4ccco4)cc3)cc2)n1	-7	21	38	59*	8	9
COc1ccccc1Cn1c(-c2ccco2)nc2nc3ccccc3nc21	-1	-85	-20	1	-7	-141
O=C(NC(=S)Nc1ccc(S(=O)(=O)N2CCCCC2)cc1)c1cccs1	12	32	-10	4	1	16
COc1ccccc1CNC(=O)Cc1ccc(OC)c(OC)c1	7	9	13	68*	1	5
O=C(NCC1CCCO1)C(c1cccs1)N(Cc1ccccc1Cl)C(=O)c1ccc(-c2ccccc2)[nH]1 (configuration not stated)	7	80*	8	24	-10	9
Cc1cc(C)c(S(=O)(=O)/N=C2/C=C(SCC(=O)O)C(=O)c3ccccc32)cc1C	56*	2	45	26	-4	2
Cc1cc(C(=O)COC(=O)c2ccccc2NCCO)c(C)n1CC1CCCO1 (configuration not stated)	28	-99	40	62*	7	-22
O=C(/C(=C/O)N=Nc1ccccc1Cl)c1ccccc1	37	22	52*	58*	-19	-9
CCC(=O)NC(=S)Nc1ccc(NC(=O)c2cccnc2)cc1	4	-57	1	72*	4	-33
COCC(C)n1c(-c2ccc3c(c2)NC(=O)CO3)csc1=Nc1ccc(OC(F)F)cc1 (configuration not stated)	10	6	52*!	63*!	-11	-13
CCN(c1ccccc1)S(=O)(=O)c1cc(C(=O)Nc2ccc(Br)cc2)ccc1F	1	14	41	78*	7	-19
COc1ccc(-c2c(-c3ccc(O)cc3O)n[nH]c2C(F)(F)F)cc1	-8	0	19	39	0	16
COC(=O)c1ccc(N/C=C\C(=O)c2ccc3c(c2)OCO3)cc1	-22	-124	-37	1	-7	-66
Cc1ccc(CC(=O)O/N=C(\N)c2ccccn2)cc1	-9	-160	-16	-2	-16	-177
COc1ccc(Cl)cc1C(=O)NCCN(C)C	-8	2	3	6	2	3
SMILES	CF NFkB inh	Peg3 promoter	TROY NFkB inh	TWEAK Fn14 block	KKLEB cytotox	HIF-2a inh
CC(C)(Oc1ccc(Cl)cc1)C(=O)Nc1ccc(S(=O)(=O)Nc2ncccn2)cc1	-2	9	19	13	6	9
O=C1C2C3C=CC(CO)(O3)C2C(=O)N1c1ccccc1-c1ccccc1 (configuration not stated)	76*	105*	-9	1	-31	11
c1ccc(NCCSc2nc3ccccc3s2)cc1	-28	-168	-38	-6	14	-152
O=S(=O)(N(Cc1ccccc1)[C@H](CO)Cc1ccccc1)N(Cc1ccccc1)[C@H](CO)Cc1ccccc1	30	-6	-8	-34	-23	17
O=C(ONC(=O)C1CCCCC1C(=O)NOC(=O)c1ccccc1)c1ccccc1 (configuration not stated)	7	13	27	51*	6	3
O=C(O)c1cc2ccccc2c(N=Nc2cccnc2)c1O	18	55*	14	26	-12	73*
O=C(CCc1nnc(C2CCCCC2)o1)N1CCN(Cc2ccccc2)CC1	6	-54	-28	-29	-7	-66
COC(=O)C1CCN(C(=O)c2ccc(NC(C)=O)cc2)CC1	-7	8	-17	-1	8	2
CCOC(=O)CCc1c(C)c2c(C)nn(-c3ccccc3)c2[nH]c1=O	8	14	-7	13	-13	6
CC(C)NC(=O)COC(=O)c1ccc(S(=O)(=O)N2CCCC2)cc1	7	-10	16	13	3	18
Cc1ccc(S(=O)(=O)N2C[C@H]3C(=O)C[C@@H](c4ccccc4)N(S(=O)(=O)c4ccc(C)cc4)[C@H]3C[C@H]2c2cccc(Cl)c2)cc1	14	19	-2	1	11	-1
O=C(Cc1c(F)cccc1Cl)N1CCN(S(=O)(=O)c2cccs2)CC1	20	8	-9	4	13	3
C#CCOC(=O)c1ccccc1C(=O)n1nnc2ccccc21	39	27	36	55*	-28	9
O=c1c2c(nc3n1CCCCC3)sc1c(O)c(Br)ccc12	-2	-64	36	68*	0	-180
CCc1cc(C(=O)OC)c(NC(=O)CCC(=O)O)s1	4	2	-24	15	-2	16
COc1ccc(CNCCC(c2ccc(OC(C)C)cc2)c2ccccc2OC)cc1 (configuration not stated)	27	113*	-9	3	-32	28
c1ccc(C[n+]2cccc(-c3ccccc3)c2)cc1	-8	2	90*	91*	8	14
Oc1cc2c(cc1O)[C@@H](c1ccccc1)CNCC2	31	-14	10	-4	-24	-3
Cc1ccnc(NC(=O)c2sc3ccccc3c2Cl)c1	-15	-76	54*	75*	-75*	-86
Cc1ccnc(NC(=O)CC(NC(=O)c2ccccc2Cl)c2ccccc2)c1 (configuration not stated)	20	-256	21	-14	-6	-178
CCOc1ccc(CCN2C(=S)N([C@@H](CC(C)C)CN3CCC[C@@H]3CN3C(=S)NC[C@@H]3CC(C)C)C[C@@H]2Cc2ccc(O)cc2)cc1	36	19	20	43	-8	-15
CC(=O)Nc1ccc(/C=C/c2nc3ccccc3o2)cc1	-22	-226	-16	17	8	-217
CC(C)CCCCCCNC(=S)Nc1ccc(S(=O)(=O)N2CCOCC2)cc1	52*	62*	56*	54*	-26	9
